ssDAF12 agonist: activators of S. stercoralis DAF-12 nuclear receptor; activation, % at 6.8 µM; actives 1% (n = 370,000); HEK293 ssDAF-12/GRIP1 lit1-tk-luc reporter, luminescence; % of 3 µM dafachronic acid response;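 active means activation above the mean over all tested compounds plus 3 SD, cut at about 0.9% in these data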
DAX1 inh-1: inhibitors of human orphan nuclear receptor DAX1 (NR0B1); inhibition, % at 6.75 µM; P51843; HEK293 Gal4-DAX1 luciferase reporter, luminescence; actives 0.99% (n = 340,000);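 active means inhibition above the mean over all tested compounds plus 3 SD, cut at about 4.2% in these data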;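 further: inhibition shows as a rise in luminescence from relieved DAX1 repression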
Target sequence (P51843 207-470 limits assumed): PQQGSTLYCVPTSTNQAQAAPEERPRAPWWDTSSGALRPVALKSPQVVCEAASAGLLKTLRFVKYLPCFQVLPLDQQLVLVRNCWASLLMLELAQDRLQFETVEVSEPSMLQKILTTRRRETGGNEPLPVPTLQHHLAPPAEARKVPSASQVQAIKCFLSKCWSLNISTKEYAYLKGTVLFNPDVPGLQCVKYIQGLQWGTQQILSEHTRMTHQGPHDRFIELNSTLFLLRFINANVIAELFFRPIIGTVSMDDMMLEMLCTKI
SMARCA2 act: activators of SMARCA2 function. AID 652017. MG213 cells, MMTV-luciferase reporter, dexamethasone, overnight. actives 1% (n = 370,000). activation, % at 9.1 µM; in the data active means activation above about 7.8%
DAX1 inh-2: blocks DAX1 repression of SF-1 activated StAR promoter; HEK293T StAR-luciferase reporter, SF-1/DAX-1 repression relief; inhibition, % at 6.8 µM; actives 1.1% (n = 370,000);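 active means inhibition above the mean over all tested compounds plus 3 SD, cut at about 3.6% in these data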;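 further: higher inhibition means more luminescence from relief of DAX-1 repression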
hcDAF-12 act: activates DAF-12 receptor from parasite H. contortus | HEK293 hcDAF-12 lit1-tk-luc reporter, luminescence; 0% DMSO, 100% Δ7-dafachronic acid | activation, % at 6.8 µM | actives 1.4% (n = 370,000) | AID 652067;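 active means activation above the mean of all tested compounds plus 3 SD, cut at about 5.5% in these data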
hgDAF12 agonist: hgDAF-12 agonism, primary luciferase screen; HEK293 GAL4-hgDAF12 UAS-luciferase reporter, agonist luminescence; normalized to butyrate control; activation, % at 6.8 µM; actives 1.8% (n = 370,000); AID 687014;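 active means activation above a cutoff set at the mean of all screened compounds plus 3 SD, cut at about 10% in these data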
hgDAF12 conf: confirmation of H. glycines DAF-12 agonists | activation, % at 6.8 µM | shares compounds with hgDAF12 agonist | AID 743050 | HEK293 GAL4-hgDAF12 luciferase reporter, agonist mode; percent of butyrate response | actives 80% (n = 3,300);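 active means mean activation over triplicate wells above the hit cutoff derived from the earlier primary screen, cut at about 11% in these data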
LXR ag 2: activates human LXR-beta, counter-screen for DAF-12 agonists | shares compounds with hgDAF12 agonist | HEK293 Gal4-LXR luciferase reporter, 24 h | activation, % at 6.8 µM | 3,300 tested, under 10 active | AID 743051;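 active means mean activation of the triplicate above a set limit carried over from the primary screen, none filed active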
Of the large screens only hits and unclear results are named; the others gave an inactive call (follow-up assays come after a bar, where shown). In the library only some 4.8% were active in any assay of this set; here they are far more common.

O=C(NN=Cc1ccc2c(c1)OCO2)NN=Cc1ccc2c(c1)OCO2	none
O=C(O)/C=C/C(=O)Nc1ccc(-n2ccc(C(F)(F)F)n2)cc1	none
Cc1nn(-c2ccccc2)c(C)c1C(=O)OCC(=O)Nc1ccccc1	none
C/C(=N/NC(=O)c1ccccn1)c1ccncc1	hgDAF12 agonist 14 | hgDAF12 conf inactive | LXR ag 2 inactive
O=C(CSc1nnc(-c2ccccn2)n1-c1ccc(Cl)cc1)Nc1ccc(S(=O)(=O)Nc2nccs2)cc1	none (no result: DAX1 inh-1)
CC1=C(C(=O)OC(C)C)C(c2cccc(F)c2)n2ncnc2N1 (stereo unspecified)	none
O=C(CSC(=S)N1CCSCC1)c1ccc(Cl)cc1	hgDAF12 agonist 13 | hgDAF12 conf 14 | LXR ag 2 inactive
Cc1ccc(NC(=O)NCc2nc3ccccc3n2C)cc1	none
Clc1cccc(CNc2ccn3nc(-c4cccc(Cl)c4)cc3n2)c1	hgDAF12 agonist 13.4 (no result: DAX1 inh-1) | hgDAF12 conf inactive | LXR ag 2 inactive
O=Cc1c(OCc2ccccc2)ccc2ccccc12	ssDAF12 agonist 0.9, hgDAF12 agonist 14 | hgDAF12 conf inactive | LXR ag 2 inactive
O=C(N/N=C/c1c(-c2ccccc2)[nH]c2ccccc12)c1cccnc1	hgDAF12 agonist 18 | hgDAF12 conf inactive | LXR ag 2 inactive
CCOc1ccc(NC(c2ccccn2)c2oc(CO)cc(=O)c2O)cc1 (stereo unspecified)	ssDAF12 agonist 1.4, hgDAF12 agonist 14.1 | hgDAF12 conf 13.1 | LXR ag 2 inactive
C=C(C)/C=C1/CN(Cc2ccc3c(c2)OCO3)C(=N)N1C(=O)OCc1ccccc1	none (no result: DAX1 inh-1)
CCCc1cc(C(=O)Nc2cc(Br)ccc2O)no1	hgDAF12 agonist 15 | hgDAF12 conf inactive | LXR ag 2 inactive
O=C(COc1ccccc1[N+](=O)[O-])Nc1cccc(S(=O)(=O)N2CCCC2)c1	none
O=C1NC(=O)C(=Cc2ccc(Cl)cc2Cl)S1	DAX1 inh-2 4.4, hgDAF12 agonist 18 | hgDAF12 conf 14 | LXR ag 2 inactive
O=P(OC1CCCCC1)(OC1CCCCC1)C(O)c1ccccc1 (stereo unspecified)	none
O=C(CNS(=O)(=O)c1ccc(Br)cc1Cl)OCC(=O)N1CCCC1=O	none
C/C(=N/NC(=O)Cc1c(C)[nH][nH]c1=O)c1ccc(O)cc1	none
Fc1ccc(N=C2NN=C(c3cc(F)ccc3F)CS2)cc1	hgDAF12 agonist 16 | hgDAF12 conf 11 | LXR ag 2 inactive
C=CCN1C(=O)[C@@H](CC(=O)NCc2cccc(C(F)(F)F)c2)[C@]2(C(=O)OCC)CCCCC/C=C/12	none (no result: DAX1 inh-1)
COc1cccc2cc(-c3nc4ccccc4[nH]3)c(=O)oc12	ssDAF12 agonist 1.1, hgDAF12 agonist 15 | hgDAF12 conf 17 | LXR ag 2 inactive
COc1ccc(Nc2nnc(-c3ccc4c(c3)OCO4)o2)cc1	ssDAF12 agonist 1.5, hcDAF-12 act 5.8, hgDAF12 agonist 22 (no result: DAX1 inh-1) | hgDAF12 conf 18 | LXR ag 2 inactive
CCN(CC)c1ccc(NC(=O)c2ccc(Br)o2)cc1	DAX1 inh-1 5.0, hgDAF12 agonist 16 | hgDAF12 conf 15 | LXR ag 2 inactive
CCn1c(=O)n(CC(=O)N2CCOCC2)c(=O)c2ccccc21	none (no result: DAX1 inh-1)
CCCCNS(=O)(=O)/C=C/c1ccc(OC)cc1CNC(=O)OC(C)(C)C	none (no result: DAX1 inh-1)
c1ccc(COc2ccc(OCCCCN3CCCC3)cc2)cc1	SMARCA2 act 19.3, hgDAF12 agonist 13.9 | hgDAF12 conf 14.5 | LXR ag 2 inactive
COc1cccc(C(=O)NC(=S)Nc2ccc(N(C)C)cc2)c1	hgDAF12 agonist 18.3 | hgDAF12 conf 12.4 | LXR ag 2 inactive
Cc1c(OCc2nn[nH]n2)ccc2c(-c3ccccc3)cc(=O)oc12	none
